Hits are enriched below; roughly 7.3% of the tested compounds scored in any of these assays.
Vaccinia Venus = vaccinia inhibition (Venus reporter) | Vaccinia virus Venus reporter expression, fluorescence | Potency, µM (titrated, usually from 36.5 µM), for inactives: top-dose activity change, negative = inhibition, hits mostly inhibitors | hit rate 0.46% among 330,000 | AID 720580; calls by dose curve; tested in A549 cells; further: potency means the concentration at half of the fitted maximal effect; nearly all actives have a fitted effect of over 30% in size
VACV mCherry inh = vaccinia inhibition (mCherry reporter). hit rate 0.63% among 310,000. Vaccinia virus mCherry reporter infection, fluorescence. Potency, µM (titrated, usually from 36.5 µM), for inactives: at the top dose activity change, negative = inhibition, most hits filed as inhibitors; calls by dose curve; tested in A549 cells; further: potency means the concentration at half of the fitted maximal effect; nearly all actives have a fitted effect of over 35% in size
HCMV inh = blocks human cytomegalovirus replication; HFF cells, HCMV-luciferase reporter, 72 h; active compounds read low; activity change, negative = inhibition, % at 57.5 µM; hit rate 4.5% among 410,000; AID 1259415; in the data active means activity change below about -60%; inconclusive means no clear call, values can overlap the other calls; inactive means above about -39%
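Luciferase read-out from HCMV-luciferase-infected HFFs (MOI 1 PFU/cell) 72 h post infection at 37C; compounds added after 16 h cell attachment; activity normalized between buffer-only basal and Salinomycin (10uM) inhibitor controls.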
HCV inhibitor = HCV inhibition | Huh7.5.1 HCVcc-Cre infection, luciferase reporter, 44 h | Potency, µM (top dose mostly 41.8 µM), for inactives: at the highest dose activity change, negative = inhibition, most hits filed as inhibitors | hit rate 3.4% among 340,000; active means well fitted inhibition curve with a large enough effect; inconclusive means small, poorly fitted or top-dose-only effect, or another doubt; inactive means no such curve, though single readings can be large or run the other way; further: potency means the concentration at half of the fitted maximal effect
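1,000 cells/well; 4 h culture; + compound; + HCVcc-Cre (~0.5 moi); 44 h; luciferase substrate, RT 15 min; read 15 sec.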
FMDV antiviral = foot and mouth disease virus antiviral activity; FMDV antiviral cell-based qHTS; Potency, µM (series often up to 57.9 µM), for the others: at the top dose activity change, negative = inhibition, usual class: inhibitors; hit rate 1.2% among 410,000; calls by dose curve; tested in HEK293T cells; further: read-out not given here; potency means the concentration at half of the fitted maximal effect; nearly all actives have a fitted effect of over 45% in size
* marks the source's active call; other numbers are inactive results; i = inactive; ? = inconclusive; / = no result shown; [ ] = another dose, or the depositor's remark. On the % scale 0 is the no-effect control and ±100 the full control effect.

SMILES	Vaccinia Venus	VACV mCherry inh	HCMV inh	HCV inhibitor	FMDV antiviral
CCOC(=O)c1sc(NC(=O)CSc2n[nH]c(CC(C)C)n2)nc1C	-17%	-18%	-62*	?	-6%
CCNc1ncc2ncc(=O)n(C)c2n1	/	/	/	/	2%
Cc1ncc(CO)c(/C=N/NC(=O)c2cc3c(s2)CCCC3)c1O	/	/	-66*	7.9µM*	-6%
CCN(C(=O)COC(=O)/C=C/c1cnc2ccccc2n1)c1ccccc1	/	/	-89*	8%	-26%
COc1ccccc1N1CCN(C(=O)c2ccc3c(c2)CCN3S(=O)(=O)c2ccccc2)CC1	-10%	-22%	?	13µM*	?
COc1cccc(C(=O)NC(=S)Nc2ccc(N3CCCC3)cc2)c1	-11%	/	17	?	?
Cc1cc(C(=O)O)c(C)n1-c1ccccc1	-13%	-12%	26	6%	-4%
N#Cc1nc(-c2ccc(OCc3ccc(Cl)cc3)cc2)oc1N1CCCC1	1%	17%	/	/	/
CN(Cc1cccc(Cl)c1Cl)c1ccc(S(=O)(=O)N2CCCCC2)cc1[N+](=O)[O-]	-15%	0%	?	11µM*	0%
O=C(Nc1ccc(Cl)c(C(F)(F)F)c1)C1Cc2c(-c3ccccc3)ccnc2O1 (stereo unspecified)	-7%	i	-84*	/	-27%
Cc1ccccc1C(=O)NC(CC(C)C)C(=O)Nc1cccc(S(=O)(=O)N(C)C)c1 (stereo unspecified)	-3%	-20%	7	10%	16%
COc1ccc(-n2c(N3CCN(C)CC3)nc3sc4c(c3c2=O)CCCCC4)cc1	/	/	-20	13µM*	9%
Cc1ccc(NS(=O)(=O)c2ccc(C(=O)N3CCC3)cc2)cc1	-8%	-9%	-17	?	1%
O=C(Nc1ccc2oc(-c3cccc(Cl)c3Cl)nc2c1)c1cccc(Br)c1	?	?	-74*	/	-5%
CCOC(=O)c1c(NC(C)=O)c2c3c(sc2n1Cc1cc(C)ccc1C)CCCC3	-5%	3%	7	/	-17%
COc1ccc(CNC(=O)C2CCN(S(=O)(=O)c3c(C)noc3/C=C/c3ccccc3F)CC2)cc1	-11%[7.34 µM]	-5%[7.34 µM]	19	/	-5%
COc1cccc(NC(=O)CSc2nc3c(oc4ccccc43)c(=O)n2Cc2ccco2)c1	-7%	-15%	?	/	-4%
Cn1nc(C(F)(F)F)c2cc(NC(=O)OCc3ccc(F)cc3)sc21	-29%	?	-35	10µM*	?
Cc1n[nH]c(=O)c2c(NC(=O)CSc3nnnn3-c3ccccc3)oc(C)c12	-12%	i	-14	-16%	-17%
CC1(Cc2ccc(Cl)cc2)C(=O)Nc2ccc(-c3cccnc3)cc21 (stereo unspecified)	-10%	i	-66*	/	-27%
COc1ccc(C(=O)NCc2nc(-c3ccccc3NC(=O)c3cc(C)oc3C)oc2C)cc1F	-8%	-11%	/	/	3%
CN1CCN(c2ccc(Nc3c4ccccc4nc4ccccc34)cc2)CC1	/	/	/	/	-26%
CC1CCOC(=O)C=CC=CC(=O)OC2CC3OC4C5OC5(C)C(O)CC4(COC(=O)C1O)C2(C)C31CO1 (stereo unspecified)	/	/	-98*	/	/
CCOC(=O)c1ccc(N2C(=O)C3CCOc4ccccc4C32)cc1 (stereo unspecified)	?	i	-79*	-24%	-16%
COc1ccc2[nH]c3c(c2c1)CCN1C(=O)C(CC(=O)NCc2ccc(OC)c(OC)c2)C[C@H](C(=O)N2CCOCC2)[C@@]31CCC1CCCC1 (stereo partly specified)	-18%	i	-16	?	-18%
SMILES	Vaccinia Venus	VACV mCherry inh	HCMV inh	HCV inhibitor	FMDV antiviral
CCCCn1c(=N)n(CCCOc2ccc(F)cc2)c2ccccc21	?	?	-67*	/	?
CCOC1=C2[C@H](c3ccccc3Cl)N(S(=O)(=O)c3ccc(C)cc3)C[C@H]2C(C#N)(C#N)C(C#N)(C#N)C1	1%	4%	7	/	?
CC(=O)c1cccc(-c2ccnc3c2CC(C(=O)Nc2cccnc2)O3)c1 (stereo unspecified)	-17%	-2%	-15	/	-19%
CCc1ccc(S(=O)(=O)c2nnn3c2nc(NCCc2ccccc2)c2sccc23)cc1	-26%	-29%	-81*	/	9%
CSc1ccc(/C=C/c2ccc3cccc(O)c3n2)cc1	5%	-23%	-66*	?	-59%
COC(=O)[C@@H]1CC2=CC(=O)CC[C@]2(C)[C@@]23O[C@@H]2C[C@@]2(C)[C@H](CC[C@@]24CCC(=O)O4)[C@@H]13	/	/	/	/	5%
Cc1nnc(SCC(=O)N/N=C/c2cn(-c3ccccc3)nc2-c2ccccc2)n1-c1ccccc1	?	?	3	?	28µM*
CN=C1c2cc3cc(OC)ccc3n2CCN1Cc1ccccc1	-27%	?	-28	-29%	-24%
O=C(Cc1ccccc1)Nc1nc(=O)c2ccccc2s1	-12%	-15%	-2	-4%	15%
Cc1ccsc1CCN1C(=O)N(c2ccc(F)cc2)C(=O)C1CC(=O)Nc1ccccc1 (stereo unspecified)	-21%	-12%	-9	/	-1%
COc1ccc(-c2nc3c(C)cc(Br)cn3c2Cc2ccccc2C(F)(F)F)cc1OC	/	/	-17	/	/
Cc1nnc(N2CCC(C(=O)NCc3cccc(Cl)c3)CC2)c2nn(-c3ccccc3)c(C)c12	-11%	-17%	-103*	/	-23%
CCOC(=O)C1CCN(CCC(=O)Nc2ccc(C)c(C)c2)CC1	/	/	-67*	-15%	-7%
COc1ccc(-n2nnnc2SCC(=O)c2ccc(O)c(O)c2)cc1	/	/	-24	?	-10%
COc1ccccc1Nc1nnc(SCC(=O)c2cc(C)n(CC3CCCO3)c2C)s1 (stereo unspecified)	-15%	/	-76*	?	-19%
COc1ccccc1OCC(=O)/C=C1/N(C)c2ccccc2C1(C)C	-14%	-16%	21	10µM*	?
COc1cc(OC)c(NC(=O)C(CC(C)C)N2Cc3ccccc3C2=O)cc1Cl (stereo unspecified)	-8%	i	-65*	/	8%
COC(=O)/C(C)=C\CC12OC(C)(C)C3CC(C=C4C(=O)c5c(OC)c6c(c(CC=C(C)C)c5OC431)OC(C)(CCC=C(C)C)C=C6)C2=O (stereo unspecified)	?	13µM*	/	/	32µM*
CCOc1ccc(NC(=O)Cc2ccccc2)c([N+](=O)[O-])c1	-11%	-26%	4	5%	25%
Cc1ccccc1NC(=O)c1sc2nc(N3CCOCC3)c3c(c2c1N)CC(C)(C)OC3	-14%	-16%	17	/	0%
CSc1ncccc1C(=O)NCC1Cc2cc(F)cc(-c3cncnc3)c2O1 (stereo unspecified)	-2%	-12%	/	/	-22%
Cc1ccc(NC(=O)c2cc(S(=O)(=O)N3CCc4ccccc43)cn2C)c(Cl)c1	-11%	-18%	-61*	/	-10%
O=C(CSc1oc(-c2ccccc2)nc1S(=O)(=O)c1ccc(Br)cc1)c1ccccc1	-11%	-11%	-16	/	20%
COC(=O)[C@@H]1CC(=O)N[C@@H]1c1ccc(OC(C)C)c(OC)c1	/	/	-17	/	/
Cc1ccc(CCNC(=O)c2cc3n(n2)CCCN(Cc2ccc(C)cc2)C3=O)cc1	-17%	-26%	-3	/	-9%
COc1ccc(C(=O)N/N=C/c2ccc(OC)c(COc3c(F)c(F)cc(F)c3F)c2)cc1	-12%	?	-13	2.2µM*	?
COc1ccc(C(=O)NCc2nnc(SCC(=O)Nc3ccccc3)n2-c2ccccc2)cc1	-7%	-15%	1	/	12%

Screens (PubChem BioAssay)
